Source: PubChem BioAssay AID1851 (National Center for Advancing Translational Sciences (NCATS), 2009)
Values joined by “and” are separate entries in the source; they are usually repeats but may differ in a detail not shown here. Identical values can stand only once. About 5,800 (36%) of roughly 16,000 compounds were called active. About 23% were inconclusive and are not listed. This is one part of the list. A number with no mark means an inactive call. Calls come from the whole dose curve; as a rule, active = well fitted curve in the direction sought with a large enough effect; inconclusive = small, poorly fitted or top-dose-only effect, or effect the other way; inactive = no such curve, though single readings can be large or run the other way.

target: Cytochrome P450 2C19 (Homo sapiens) (UniProt P33261); experiment: Cytochrome panel assay with activity outcomes; conditions: recombinant CYP, pro-luciferin dealkylation, luminescence, p450-cyp2c19; series mostly up to 57.1 µM
Sequence (P33261 whole entry, looked up): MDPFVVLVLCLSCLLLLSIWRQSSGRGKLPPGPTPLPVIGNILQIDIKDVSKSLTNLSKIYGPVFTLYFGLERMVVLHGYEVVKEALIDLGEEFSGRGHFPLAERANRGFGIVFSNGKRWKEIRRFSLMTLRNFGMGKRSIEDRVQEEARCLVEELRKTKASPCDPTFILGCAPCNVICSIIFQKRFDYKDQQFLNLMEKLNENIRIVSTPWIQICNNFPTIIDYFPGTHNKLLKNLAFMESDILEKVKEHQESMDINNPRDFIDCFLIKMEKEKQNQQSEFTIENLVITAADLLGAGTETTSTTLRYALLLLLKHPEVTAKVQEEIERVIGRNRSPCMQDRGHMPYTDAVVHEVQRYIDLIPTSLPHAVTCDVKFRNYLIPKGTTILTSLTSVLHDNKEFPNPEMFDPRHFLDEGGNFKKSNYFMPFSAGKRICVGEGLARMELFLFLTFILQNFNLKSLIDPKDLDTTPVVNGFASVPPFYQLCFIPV
% is set by controls: 0 for no effect and ±100 for the full control effect.

Compound | activity, negative = inhibition | AC50
FC(F)(F)c1cccc(-c2nc3nc(Cl)c(Cl)nc3[nH]2)c1 | -19.6% [at 11.4 µM] | 
Cc1cccc(CNc2ncnc3ccc(-c4c(C)noc4C)cc23)c1 |  | 5.01 µM (active)
CC(C)c1ccc(OCc2ccc(C(=O)N3CCN(c4ccccn4)CC3)cc2)cc1 |  | 11.2 µM (active)
Cn1cccc1C(=O)N1CCC[C@@]2(CCN(c3ccccc3)C2)C1 |  | 5.01 µM (active)
Cc1c(/C=N/NC(=O)c2ccc3c(c2)OCO3)cnn1C |  | inactive
Cn1c(-c2sc(=S)n(-c3ccccc3)c2N)nc2ccccc21 |  | 1.41 µM (active)
CCNc1ncc2nc(-c3ccc(Cl)cc3)c(=O)n(C3CC3)c2n1 |  | inactive
O=[N+]([O-])c1ccc(N2CCOCC2)nc1 |  | inactive
O=C(O)c1ccccc1C(=O)Nc1nccs1 |  | inactive
Cc1ccc(C(=O)COC(=O)CNC(=O)C(c2ccccc2)c2ccccc2)cc1[N+](=O)[O-] |  | 5.01 µM (active)
Cn1c(Cc2cccc3ccccc23)nnc1SCC(=O)N1CCN(c2ccccc2)CC1 |  | 25.1 µM (active)
O=[N+]([O-])c1cc(Cl)cc2c1nc(NCCO)c1ccccc12 | -34.6% [at 11.4 µM] | 
CCOC(=O)c1c(NC(C)=O)sc2c(OC)cccc12 |  | inactive
O=C(Cn1c(=O)n(Cc2ccco2)c(=O)c2c3c(sc21)CCCCC3)c1ccccc1 |  | 7.08 µM (active)
COc1ccc(C(=O)c2ccccc2)cc1Br |  | 8.91 µM (active)
COCC(C)NCc1cccc(C)c1 (stereo unspecified) |  | inactive
CNC(=S)N1CCN(c2ccccc2OC)CC1 |  | 7.08 µM (active)
O=C1c2ccccc2-c2ccc(NC(=O)[C@H]3CCCC[C@@H]3C(=O)O)cc21 | -17.3% [at 11.4 µM] | 
Cc1ccc(N(C(C)C(=O)Nc2cc(Cl)ccc2Oc2ccccc2)S(C)(=O)=O)cc1 (stereo unspecified) |  | 1.41 µM (active)
CCn1cc(C(=O)O)c(=O)c2cc(F)c(N3CCNCC3)nc21 | -12% [at 25.6 µM] | 
COc1ccccc1-c1cncnc1NCc1cccc(C)c1 |  | 0.398 µM (active)

Compound | activity, negative = inhibition | AC50
Cc1cnc(CNc2ncncc2-c2cccc(C#N)c2)cn1 |  | inactive
CN(Cc1ccco1)c1nc(-c2ccccc2C(F)(F)F)nc2ccccc12 |  | 7.94 µM (active)
O=C(NCc1ccccc1)c1sc(=S)n2c1[nH]c(=O)c1ccccc12 |  | 11.2 µM (active)
COc1cccc(-c2nc(NCc3ccccc3)c3ccccc3n2)c1 |  | 3.98 µM (active)
COc1c(C)c2c(c(O)c1C/C=C(\C)CCC(=O)O)C(=O)OC2 |  | inactive
Cc1ccc(NS(=O)(=O)c2cc(C(=O)N3CCc4ccccc4C3)ccc2Cl)cc1 |  | 1.58 µM (active)
CN(C)CCNc1nc2c(c(=O)n(C)c(=O)n2C)n1C | -4.31% [at 11.4 µM] | 
CCOC(=O)c1ccc(-c2ccc(CO)o2)cc1 |  | 28.2 µM (active)
CO[C@H]1COC(=O)CCC[C@@H](C)[C@H](OC)COC(=O)[C@H]2CCCN2C(=O)C/C=C\[C@@H]1C | -20.1% [at 11.4 µM] | 
NNc1nncc2ccccc12 |  | inactive
Cc1nc2ccccn2c1/C(O)=C1\C(=O)C(=O)N(CCCn2ccnc2)C1c1ccncc1 (stereo unspecified) |  | inactive
COCC(=O)N1CCC2(CC1)CN(C(=O)Nc1ccc(OC)cc1)C2 |  | inactive
CCC/C=C(\CCC)C(NS(=O)(=O)c1ccc(C(F)(F)F)cc1)c1ccccc1 (stereo unspecified) |  | 0.398 µM (active)
Clc1ccccc1-c1ccc2ncnc(NC3CCNCC3)c2c1 |  | 3.98 µM (active)
C=CCOc1ccccc1OC[C@H](O)CNC(C)C | -20% [at 25.6 µM] | 
O=C1c2ccccc2C(=O)N1C[C@]1(C(=O)O)NCCS1(=O)=O | -9.77% [at 11.4 µM] | 
COc1cccc(-c2cncnc2NCCc2c[nH]c3ccc(OC)cc23)c1 |  | 0.316 µM (active)
Cc1cc(C)nc(SCC(=O)Nc2ccccc2[N+](=O)[O-])n1 |  | 7.94 µM (active)
COC(=O)c1ccc2ccn(CC(=O)NC3CCCCC3)c2c1 |  | 1.58 µM (active)
CN(C)CC(CN(C)C)c1ccccn1 | 4.36% [at 11.4 µM] | 
Cc1ccc(C(OC(=O)c2ccco2)C(=O)NC2CCCCC2)cc1 (stereo unspecified) |  | 17.8 µM (active)

Compound | activity, negative = inhibition | AC50
CCCCOC(=O)c1cc2c(cn1)[nH]c1ccccc12 |  | 5.01 µM (active)
Cc1cc(NC(=O)CCN2C(=O)C3C4CCC(C4)C3C2=O)c(C)cc1Br (stereo unspecified) |  | 11.2 µM (active)
CC(C(=O)NC1CCCC1)N(C(=O)c1snc(C(N)=O)c1N)c1ccc2c(c1)OCCO2 (stereo unspecified) |  | 15.8 µM (active)
Cc1noc(C)c1COc1cccc(C(=O)OCC(=O)N2CC(=O)Nc3ccccc32)c1 |  | 3.16 µM (active)
O=S(Cc1ccc(Br)cc1)Cc1nnc(SCc2ccc(Cl)cc2)n1-c1ccccc1 (stereo unspecified) |  | 10 µM (active)
COc1cccc(NC(=O)CSc2nc3ccccc3cc2Cc2ccccc2)c1 |  | 0.251 µM (active)
C[C@@H](C(=O)NCc1ccc(S(C)(=O)=O)cc1)[C@@H]1C[C@@]1(C)[C@@H](NC(=O)OCc1ccccc1)c1ccccc1 |  | 1.26 µM (active)
O=C(N/C(=C/c1ccc(Br)cc1)c1nc2ccccc2[nH]1)c1ccco1 |  | 3.16 µM (active)
CO[C@H]1COC(=O)C/C=C\[C@@H](C)COC(=O)[C@@H](CCSC)NC(=O)C/C=C\[C@@H]1C | -53.8% [at 11.4 µM] and -16.1% [at 11.4 µM] | 
CC(Oc1ccccc1)C(=O)Nc1nc2c(s1)C(=O)CC(C)(C)C2 (stereo unspecified) |  | 7.08 µM (active)
Clc1ccc(CSC2=NCCN2)cc1Cl | -10.9% [at 11.4 µM] | 
[O-][n+]1c(CN2CCCCC2)nc2cccc3c2c1-c1ccccc1-3 | 9.09% [at 11.4 µM] | 
O=c1c(-c2ccccc2)c(O)c2cccc3c2n1CCC3 |  | inactive
Cc1cc(-c2cc(C)c(O)c(C(C)(C)C)c2)cc(C(C)(C)C)c1O |  | 1 µM (active)
COc1c(NC(C)=O)c2ccccc2c2ccccc12 | 4.06% [at 11.4 µM] | 
CN1[C@@H]2CC[C@H]1CC(OC(=O)c1c[nH]c3ccccc13)C2 (stereo partly specified) |  | inactive
CC(=O)OCCNC(=O)c1cccnc1 |  | inactive
CCCNC(=O)c1c(C)cc(=O)oc1C |  | inactive
CC1=C[N+](=O)c2ccccc2[N+]1=O | 5.82% [at 11.4 µM] | 
C[C@@H](C(=O)Nc1ccc2ccccc2c1)[C@H]1C[C@]1(C)[C@H](NP(=O)(c1ccccc1)c1ccccc1)c1ccccc1 |  | 10 µM (active)
CN(C)C(=O)c1ccc(-c2cncnc2N2CCNCC2)cc1 |  | inactive

Compound | activity, negative = inhibition | AC50
O=C(CCN1CCN(CC(=O)Nc2ccccc2Cl)CC1)Nc1ccccc1F |  | 2.51 µM (active)
c1ccc2c(c1)c1ccccc1n2Cn1c2ccccc2c2ccccc21 |  | 0.398 µM (active)
COC(=O)c1ccccc1NC(=O)C1CCN(C(=O)c2ccc(OC)cc2)CC1 |  | 14.1 µM (active)
CN1CCN(c2ncc3nc(-c4cccs4)c(=O)n(CCc4ccccc4)c3n2)CC1 |  | inactive
O=C(O)CCCCCNC(=O)c1ccccc1Br |  | inactive
Cc1ccc(-n2nnnc2C(=Cc2ccc(N(C)C)cc2)c2nnnn2-c2ccc(C)cc2)cc1 |  | 1.26 µM (active)
Nc1ncnc2nc(N3CCN(CCO)CC3)[nH]c12 | -15.5% [at 11.4 µM] | 
CCS(=O)(=O)c1ccc(C(=O)Nc2ccccc2)c(Cl)c1Cl |  | 11.2 µM (active)
CC(C)(C=O)Cc1cc(C(C)(C)C)c(O)c(C(C)(C)C)c1 |  | inactive
COc1ccccc1-c1ccc2ncnc(NCCNC(C)=O)c2c1 |  | inactive
C[C@H](NCCc1ccc(O)cc1)[C@@H](O)c1ccc(O)cc1 |  | inactive
Nc1nc(SCC(=O)O)[nH]c(=O)c1N | 25.5% [at 11.4 µM] | 
COc1ccc(-c2cc(C3CCN(c4cc(Cl)nc(N)n4)CC3)[nH]n2)cc1 |  | 3.16 µM (active)
Cc1nc2cnc(N3CCNCC3)nc2n(-c2ccccc2)c1=O |  | inactive
Cc1nn(CCc2n[nH]c(=S)n2-c2ccc(F)c(Cl)c2)c(C)c1[N+](=O)[O-] |  | 14.1 µM (active)
Cc1ccccc1OCC(O)Cn1c(NCc2ccccc2)nc2c1c(=O)[nH]c(=O)n2C (stereo unspecified) |  | inactive
COC(=O)c1cc(-c2ccccc2)sc1NC(=O)CN1C(=O)c2ccccc2C1=O |  | 7.08 µM (active)
COc1ccc(-c2csc(-n3ncc(-c4cccs4)c3N)n2)cc1 |  | inactive
